According to PubChem BioAssay (Tox21):
Records with an inconclusive call do not appear. A call without a number means that no potency is given here. Unmarked numbers belong to inactive results. Activity calls are given as the source filed them. Calls follow the shape of the dose curve; as a rule, active = well fitted cell-killing curve with a large enough effect in the repeat runs; inconclusive = weak or mixed curves, or effect the other way; inactive = flat fitted curve, though single readings scatter. Where a SMILES comes first, the peptide text is derived from it. [ ]: non-standard residue; d: D form. pGlu = O=C1CC[C@@H](C(=O)O)N1

Assay: qHTS assay to identify small molecule agonists of the estrogen receptor beta (ER-beta) signaling pathway - cell viability counter screen (AID 1259380); also: nearly all actives have a fitted effect of over 30% in size
Settings: ER-beta-bla HEK293T viability, CellTiter-Glo luminescence, 16 h; series mostly up to 92.4 µM
Description: National Center for Advancing Translational Sciences [NCATS]
NIH Chemical Genomics Center [NCGC]
U.S. Environmental Protection Agency [EPA]
National Institutes of Environmental Health Sciences [NIEHS]
National Toxicology Program [NTP]
U.S. Food and Drug Administration [FDA]
Estrogen receptor (ER), a nuclear hormone receptor, plays an important role in development, metabolic homeostasis and reproduction. Two subtypes of ER, ER-alpha and ER-beta, have similar expression patterns with some uniqueness in both types. Endocrine disrupting chemicals (EDCs) and their interactions with steroid hormone receptors like ER causes disruption of normal endocrine function. To identify the compounds that activate ER signaling, an ER beta-UAS-bla GripTite cell line (Life Technologies, Madison, WI, USA) containing a beta-lactamase reporter gene under the control of an UAS response element was used to screen Tox21 10K compound library. The cytotoxicity of the Tox21 compound library against the ER-beta-bla cell line was tested in parallel by measuring the cell viability using CellTiter-Glo assay in the same wells.
Tox21 Assay Protocol Summary:
ER-beta-UAS-bla HEK293T cells were dispensed at 2,000 cells/5 uL of assay medium containing 2% charcoal stripped FBS per well into black wall/clear-bottom 1536-well plates using a Multidrop Combi (ThermoFisher Scientific, Waltham, MA) dispenser. After the assay plates were incubated at a 37C and 5% CO2 for 6 hr, 23 nL of compounds dissolved in DMSO, positive controls or DMSO only was transferred to the assay plate by a Pintool station (Kalypsys, San Diego, CA). The plates were incubated at 37C and 5% CO2 for 16 hr. Then 1 uL of LiveBLAzerTM B/G FRET substrate was added using a BioRAPTR FRD (Flying Reagent Dispenser, Aurora Discovery, San Diego, CA) and then the plates were incubated at room temperature for 2 hours, and fluorescence intensity was measured by an Envision plate reader (PerkinElmer, Shelton, CT). For cell viability readout that measures cytotoxicity, 4 uL/well of CellTiter-Glo reagent was added into the assay plates using a FRD. After 30 min incubation at room temperature, the luminescence intensity in the plates was measured using a ViewLux (PerkinElmer) plate reader.

Row | Structure (SMILES) | Potency | activity change, negative = cytotoxicity
1 | CC(=O)c1ccc2ccccc2c1 | inactive | 
2 | CCCCCCCCCCOc1cc2c(=O)c(C(=O)OCC)c[nH]c2cc1OCC |  | 7.19% [at 8.39 µM]
3 | CCCn1cc[n+](C)c1C | inactive | 
4 | CNCC(O)c1ccc(O)c(O)c1 (stereo not given) | inactive | 
5 | Cc1ccc(C(=O)c2ccc(CC(=O)O)n2C)cc1 | inactive | 
6 | O=C(O)CNC(=O)c1ccccc1 | inactive | 
7 | CCNC(=O)[C@@H]1CCCN1C(=O)[C@H](CCCN=C(N)N)NC(=O)[C@H](CC(C)C)NC(=O)CNC(=O)[C@H](Cc1ccc(O)cc1)NC(=O)[C@H](CO)NC(=O)[C@H](Cc1c[nH]c2ccccc12)NC(=O)[C@H](Cc1cnc[nH]1)NC(=O)[C@@H]1CCC(=O)N1 ([pGlu]HWSYGLRP-NHEt) | inactive | 
8 | CCCCCCCCCCCCCCC(=O)O | inactive | 
9 | CCN1CCOCC1 | inactive | 
10 | CC(C)(CCC(=O)O)C(=O)O | inactive | 
11 | C=CCCC(=O)O | inactive | 
12 | O=S(=O)(O)c1cccc2ccccc12 | inactive | 
13 | CCCCOCCOC(=O)COc1cc(Cl)c(Cl)cc1Cl | inactive | 
14 | O=C(c1ccccc1O)c1ccccc1O | inactive | 
15 | Nc1c2c(nc3c1CCC3)CCCC2 | inactive | 
16 | CN(C)C(=O)Oc1cccc([N+](C)(C)C)c1 | inactive | 
17 | C=COCC1CCC(COC=C)CC1 (stereo not given) | inactive | 
18 | c1ccc(CCc2ccccc2)cc1 | inactive | 
19 | Cc1ccc(-c2ccccc2C#N)cc1 | inactive | 
20 | CCCC(C)C(=O)OCC (stereo not given) | inactive | 

Row | Structure (SMILES) | Potency | activity change, negative = cytotoxicity
21 | COc1cc(C(=O)NCc2ccc(OCCN(C)C)cc2)cc(OC)c1OC | inactive | 
22 | CC(=O)NC(=O)c1ccccc1O | inactive | 
23 | CCC(=O)OCc1ccccc1 | inactive | 
24 | CCCCCCCCCCCCCCCCCCO | inactive | 
25 | O=C1c2ccccc2C(=O)c2cc(O)ccc21 | inactive | 
26 | O=C(O)CCSCCC(=O)O | inactive | 
27 | COc1cc(C(=O)OC(COCCC(C)C)CN2CCOCC2)cc(OC)c1OC (stereo not given) | inactive | 
28 | CC(=O)c1cnccn1 | inactive | 
29 | OCCc1ccccn1 | inactive | 
30 | C=CN1CCCCCC1=O | inactive | 
31 | C=CCOCC(O)CO (stereo not given) | inactive | 
32 | CC1=C(C/C=C(\C)CCC[C@H](C)CCC[C@H](C)CCCC(C)C)C(=O)c2ccccc2C1=O | inactive | 
33 | CCOC(=O)OC(C)OC1=C(C(=O)Nc2ccccn2)N(C)S(=O)(=O)c2ccccc21 (stereo not given) | inactive | 
34 | Nc1ccccn1 | inactive | 
35 | O=S(=O)(O)c1cc(O)c(O)c(S(=O)(=O)O)c1 | inactive | 
36 | CCOC(=O)c1ccccc1 | inactive | 
37 | COC(=O)Nc1ccc(Cl)c(Cl)c1 | inactive | 
38 | Nc1ccn([C@@H]2O[C@H](CO)[C@@H](O)C2O)c(=O)n1 (stereo not given in full) | inactive | 
39 | C=C(C)C(=O)OCCOCCOCCOCCOC(=O)C(=C)C | inactive | 
40 | N[C@H](C(=O)O)[C@@H](O)c1ccc(O)c(O)c1 | inactive | 
